M4 antag – blocks acetylcholine activation of human M4 receptor; inhibition, % at 3 µM; CHO-hM4 cells, ACh EC80, Fluo-8 calcium fluorescence; AID 624125; P08173; 360,000 compounds, 0.73% hits;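 active = inhibition above its plate's cutoff, the mean inhibition of sample wells plus 3 SD, cut at about 27% in these data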;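 also: 0% = acetylcholine EC80 with DMSO and 100% = DMSO without agonist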
Target sequence (P08173 whole entry, looked up): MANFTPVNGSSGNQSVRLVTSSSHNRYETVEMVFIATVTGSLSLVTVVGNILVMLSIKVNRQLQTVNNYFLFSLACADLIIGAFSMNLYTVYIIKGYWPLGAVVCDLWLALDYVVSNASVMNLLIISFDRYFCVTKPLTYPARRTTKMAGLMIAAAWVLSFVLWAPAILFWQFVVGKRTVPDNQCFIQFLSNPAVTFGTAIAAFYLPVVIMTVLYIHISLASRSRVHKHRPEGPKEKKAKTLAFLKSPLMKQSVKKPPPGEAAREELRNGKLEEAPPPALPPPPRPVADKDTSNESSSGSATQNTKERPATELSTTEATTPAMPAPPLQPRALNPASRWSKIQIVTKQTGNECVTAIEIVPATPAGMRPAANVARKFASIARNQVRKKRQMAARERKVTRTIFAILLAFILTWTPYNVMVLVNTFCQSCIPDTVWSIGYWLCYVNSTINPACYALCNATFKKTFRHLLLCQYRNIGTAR
M1 PAM parental – nonselective activator or artifact in parental CHO-K1 calcium assay; ATP EC20, Fluo-8 calcium fluorescence; 0% at ATP EC20, 100% at ATP max; 360,000 compounds, 0.02% hits; activation, % at 3 µM;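 active = activation above the run cutoff, the mean activation of all test compounds plus 3 SD, cut at about 40% in these data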;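 also: peak over basal fluorescence ratio in a 140 s read after ATP addition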
CHO-K1 Ca antag – M1 antagonist counterscreen hit in parental CHO-K1 cells. ATP-induced calcium, Fluo-8 fluorescence. inhibition, % at 3 µM. 360,000 compounds, 0.6% hits. AID 602250;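 active = inhibition above a per-plate cutoff, the plate's mean sample inhibition plus 3 SD, cut at about 24% in these data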;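 also: 0% = DMSO plus EC80 ATP and 100% = DMSO alone without ATP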
M1 ag parental – counter-screen for M1 agonists: effect in parental CHO-K1 cells | activation, % at 3 µM | AID 602248 | Fluo-8 calcium fluorescence; scaled to maximal ATP response, vehicle zero | 360,000 compounds, 0.48% hits; in the data active = activation above about 15%;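 also: untransfected CHO-K1 host cells lacking M1 receptor as counterscreen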
M4 ag – CHRM4 agonism in calcium assay. P08173. CHO-K1 hM4/Gqi5, Fluo-8 calcium fluorescence; vehicle 0%, full acetylcholine response 100%. activation, % at 3 µM. 360,000 compounds, 0.14% hits. AID 624127;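 active = activation above the run mean over all test wells plus 3 SD, cut at about 32% in these data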;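 also: peak over basal fluorescence ratio per well then scaled between controls; 0% = DMSO wells and 100% = acetylcholine at EC100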
M4 PAM – CHRM4 positive allosteric modulation; 360,000 compounds, 0.4% hits; CHO-K1 hM4/Gqi5, Fluo-8 calcium fluorescence, ACh EC20; 0% = ACh EC20, 100% = maximal ACh; P08173; AID 624126; activation, % at 3 µM;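 active = activation above its plate's cutoff, the mean activation of sample wells plus 3 SD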
* = called active by the depositor. Sampled rows, rich in hits. Any-hit rate of the full collection: about 2%.

SMILES | M4 antag | M1 PAM parental | CHO-K1 Ca antag | M1 ag parental | M4 ag | M4 PAM
O=C(O)CNC(=O)c1ccccc1 | 9 | -2 | 4 | 0 | 0 | -7
Clc1ccc(C2CC(c3ccccc3)Nc3ncnn32)cc1 (stereo not drawn) | -1 | 17 | -1 | 1 | 4 | 1
Clc1ccc(-c2nnc(CSc3nnc(-c4cccs4)n3Cc3ccccc3)o2)cc1 | 30* | 6 | 20 | 9 | 12 | -17
CCOc1ccc(C(=O)NCC(=O)OCC(=O)Nc2ccc(C)c(S(=O)(=O)N(C)C)c2)cc1 | -4 | -17 | 4 | 0 | 1 | -1
Cc1ccc(-n2ncc3c2CC(C)(C)CC3NC(=O)c2cc[n+]([O-])cc2)cc1 (stereo not drawn) | 0 | -1 | -2 | 1 | 0 | 1
COc1ccc2nc(NC(=O)CNS(=O)(=O)c3cccs3)sc2c1 | -2 | 12 | -18 | 2 | 4 | -3
COc1ccccc1NC(=O)C(C)N(C)Cc1ccc(Cl)s1 (stereo not drawn) | 0 | 48* | -16 | 0 | -1 | 7
Cc1cc(C)n(S(=O)(=O)c2ccc(C(C)(C)C)cc2)n1 | 29* | -10 | 12 | 1 | 1 | -29
COc1ccc(Cn2ccnc2)cc1[N+](=O)[O-] | 3 | 13 | -2 | 1 | 1 | -2
Cc1nc2nc(Cc3ccccc3)nn2c(C)c1Cl | 6 | 8 | 1 | 0 | -1 | -3
O=C1c2c(O)cc(O)cc2O[C@@]12c1c(cc(O)c3c1O[C@H](c1ccc(O)cc1)[C@@H](O)C3)O[C@@H]2c1ccc(O)cc1 | -6 | 4 | -14 | 1 | 1 | 18
Cc1nc2ccc(S(=O)(=O)Nc3ccc(-c4nc5cccnc5s4)cc3)cc2s1 | -2 | 22 | -2 | 2 | 8 | 5
O=C(O)CCCC(=O)Nc1ccn(-c2ccccc2)n1 | -7 | 13 | -1 | 0 | 1 | 8
Cc1cc(N2CCCC2=O)cc(C)c1S(=O)(=O)NCCOc1ccc(C(C)(C)C)cc1 | 28* | 5 | 27* | 14 | 12 | -17
O=C(NCCCNC(=O)c1cnccn1)c1ccc(Cl)cc1 | 0 | 8 | -4 | 0 | 2 | 1
CC1Cc2nc(SCC(=O)N3CCCC3)n(C)c(=O)c2S1 (stereo not drawn) | 13 | 3 | 1 | 0 | -1 | -6
CCn1c(SCC(=O)N2CCCC2)nc2c(c1=O)SC(C)C2 (stereo not drawn) | 84* | 18 | -5 | 0 | -1 | -16
Cc1nc(NC(=O)c2ccc(F)cc2)sc1C(=O)Nc1ccc2c(c1)CCC2 | 2 | 10 | -17 | 0 | 0 | 7
Clc1ccc(C(CCN2CCCC2)Cc2ccccc2)cc1 (stereo not drawn) | 32* | 4 | -7 | 2 | 4 | -19
CC1(C)CC(NCCN2CCN(C3=CC(=C(C#N)C#N)CC(C)(C)C3)CC2)=CC(=C(C#N)C#N)C1 | -8 | -2 | -12 | 0 | 1 | 2
COc1cc(NC(=O)CN2C(=O)C(c3ccccc3)=NC23CCCCCC3)cc(OC)c1 | -3 | 5 | 3 | -1 | 2 | 21*
COCCOC(=O)C1=C(C)N(c2ccccc2)C(=S)NC1c1ccccc1C(F)(F)F (stereo not drawn) | -21 | 27 | -12 | 0 | 0 | 17
Cc1ccc(C2(CCN)CCOC(C(C)C)C2)cc1 (stereo not drawn) | -4 | 19 | -10 | 1 | 1 | -1
O=C(NCc1ccco1)C1Cc2c(-c3ccccc3Oc3ccccc3)ccnc2O1 (stereo not drawn) | -8 | 12 | -15 | 1 | 1 | 1
O=C(Nc1ccccc1-c1ccccc1)C1CCC1 | -9 | 37 | -15 | 1 | 54* | 2
NS(=O)(=O)c1ccc(CCNCc2cc(Br)ccc2OCc2ccccc2F)cc1 | 28* | 8 | 9 | 8 | 30 | -16
O=C(Cn1cc(Cl)ccc1=O)c1ccc(Cl)cc1 | -1 | -16 | 24* | -1 | 1 | -5
O=C(Nc1cccc(C(F)(F)F)c1)N1CCC(c2nc(-c3ccc(F)cc3)no2)CC1 | 51* | -5 | -1 | 9 | 16 | -18
Cc1c(Br)c([N+](=O)[O-])nn1C(C)C(=O)N1CCc2ccccc2C1 (stereo not drawn) | 55* | 7 | -6 | 3 | 1 | -14

Screens as filed in PubChem BioAssay.
